In ChEMBL document CHEMBL2218924, “A broad activity screen in support of a chemogenomic map for kinase signalling research and drug discovery” (Biochem J, 2013):

Columns and labels:
[1] = target: T1, Mitogen-activated protein kinase kinase kinase 5 (Homo sapiens) (UniProt Q99683); details: at 10 µM
T1 sequence (whole entry): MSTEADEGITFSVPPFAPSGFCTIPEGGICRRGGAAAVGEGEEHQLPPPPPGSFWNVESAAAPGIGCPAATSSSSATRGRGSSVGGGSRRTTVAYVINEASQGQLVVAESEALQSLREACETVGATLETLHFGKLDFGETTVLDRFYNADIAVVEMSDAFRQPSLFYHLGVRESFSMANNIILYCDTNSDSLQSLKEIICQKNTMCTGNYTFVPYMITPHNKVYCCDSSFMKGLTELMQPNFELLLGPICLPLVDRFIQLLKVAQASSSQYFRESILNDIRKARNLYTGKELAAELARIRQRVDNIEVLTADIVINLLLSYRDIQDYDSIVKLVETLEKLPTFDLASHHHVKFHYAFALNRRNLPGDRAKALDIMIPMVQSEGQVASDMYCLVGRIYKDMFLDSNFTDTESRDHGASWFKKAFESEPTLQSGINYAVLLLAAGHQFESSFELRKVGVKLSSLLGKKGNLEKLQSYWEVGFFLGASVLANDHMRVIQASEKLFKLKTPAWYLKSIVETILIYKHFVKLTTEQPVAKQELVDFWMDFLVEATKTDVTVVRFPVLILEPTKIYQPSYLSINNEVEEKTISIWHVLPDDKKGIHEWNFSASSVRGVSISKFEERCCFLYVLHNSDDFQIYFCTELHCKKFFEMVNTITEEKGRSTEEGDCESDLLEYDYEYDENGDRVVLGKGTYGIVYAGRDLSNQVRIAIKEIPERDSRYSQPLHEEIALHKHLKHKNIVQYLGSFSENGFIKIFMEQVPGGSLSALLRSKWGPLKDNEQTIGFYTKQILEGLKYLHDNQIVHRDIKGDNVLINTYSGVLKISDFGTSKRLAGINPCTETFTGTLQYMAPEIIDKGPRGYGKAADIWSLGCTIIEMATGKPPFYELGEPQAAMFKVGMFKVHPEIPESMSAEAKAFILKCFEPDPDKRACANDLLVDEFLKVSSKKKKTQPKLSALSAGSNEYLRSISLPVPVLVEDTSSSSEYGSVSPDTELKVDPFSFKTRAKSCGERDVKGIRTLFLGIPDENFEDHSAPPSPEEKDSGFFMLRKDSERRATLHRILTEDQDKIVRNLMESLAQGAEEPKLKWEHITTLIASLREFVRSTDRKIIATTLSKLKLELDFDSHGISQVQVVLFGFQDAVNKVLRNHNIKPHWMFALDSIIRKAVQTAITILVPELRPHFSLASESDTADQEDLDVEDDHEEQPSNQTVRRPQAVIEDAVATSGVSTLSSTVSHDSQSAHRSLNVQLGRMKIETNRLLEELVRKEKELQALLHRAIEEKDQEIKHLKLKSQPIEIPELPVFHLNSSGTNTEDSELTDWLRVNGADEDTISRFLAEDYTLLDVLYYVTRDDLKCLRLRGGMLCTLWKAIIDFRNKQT

[2] = target: Tyrosine-protein kinase ABL1 (Homo sapiens) (UniProt P00519); details: at 1 µM
Sequence of Tyrosine-protein kinase ABL1 (Homo sapiens) (P00519 whole entry): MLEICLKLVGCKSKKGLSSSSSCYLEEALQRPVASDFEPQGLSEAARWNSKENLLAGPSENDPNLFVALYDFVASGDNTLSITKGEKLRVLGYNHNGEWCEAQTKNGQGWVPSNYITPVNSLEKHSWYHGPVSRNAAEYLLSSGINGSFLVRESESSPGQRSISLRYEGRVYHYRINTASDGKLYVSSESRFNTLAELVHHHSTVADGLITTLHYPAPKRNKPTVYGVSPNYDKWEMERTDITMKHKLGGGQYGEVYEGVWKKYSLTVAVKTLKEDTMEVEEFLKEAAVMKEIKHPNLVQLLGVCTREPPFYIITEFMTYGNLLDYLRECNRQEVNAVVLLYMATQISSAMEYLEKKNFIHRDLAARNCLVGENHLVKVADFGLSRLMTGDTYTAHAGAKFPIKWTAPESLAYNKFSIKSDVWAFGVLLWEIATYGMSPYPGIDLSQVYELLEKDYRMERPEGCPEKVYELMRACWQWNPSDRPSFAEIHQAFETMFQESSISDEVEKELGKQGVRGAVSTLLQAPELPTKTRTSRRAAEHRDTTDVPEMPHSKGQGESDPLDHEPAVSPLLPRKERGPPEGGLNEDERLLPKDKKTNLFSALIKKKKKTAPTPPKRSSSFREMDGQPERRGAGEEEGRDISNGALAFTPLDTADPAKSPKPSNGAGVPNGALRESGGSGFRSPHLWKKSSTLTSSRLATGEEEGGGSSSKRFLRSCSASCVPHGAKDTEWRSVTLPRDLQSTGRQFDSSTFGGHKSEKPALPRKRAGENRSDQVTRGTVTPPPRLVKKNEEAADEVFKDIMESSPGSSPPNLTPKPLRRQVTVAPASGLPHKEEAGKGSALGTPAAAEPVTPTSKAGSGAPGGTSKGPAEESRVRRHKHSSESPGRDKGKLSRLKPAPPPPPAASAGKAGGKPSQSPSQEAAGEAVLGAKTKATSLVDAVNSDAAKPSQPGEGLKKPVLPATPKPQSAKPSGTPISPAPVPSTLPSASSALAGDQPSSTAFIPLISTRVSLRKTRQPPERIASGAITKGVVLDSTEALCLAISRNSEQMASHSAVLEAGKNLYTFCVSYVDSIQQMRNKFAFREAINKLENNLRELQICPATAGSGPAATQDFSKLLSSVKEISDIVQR

[3] = target: Tyrosine-protein kinase ABL1 (Homo sapiens) (UniProt P00519); details: at 10 µM
[4] = target: Tyrosine-protein kinase ABL2 (Homo sapiens) (UniProt P42684); details: at 1 µM
Sequence of Tyrosine-protein kinase ABL2 (Homo sapiens) (P42684 whole entry): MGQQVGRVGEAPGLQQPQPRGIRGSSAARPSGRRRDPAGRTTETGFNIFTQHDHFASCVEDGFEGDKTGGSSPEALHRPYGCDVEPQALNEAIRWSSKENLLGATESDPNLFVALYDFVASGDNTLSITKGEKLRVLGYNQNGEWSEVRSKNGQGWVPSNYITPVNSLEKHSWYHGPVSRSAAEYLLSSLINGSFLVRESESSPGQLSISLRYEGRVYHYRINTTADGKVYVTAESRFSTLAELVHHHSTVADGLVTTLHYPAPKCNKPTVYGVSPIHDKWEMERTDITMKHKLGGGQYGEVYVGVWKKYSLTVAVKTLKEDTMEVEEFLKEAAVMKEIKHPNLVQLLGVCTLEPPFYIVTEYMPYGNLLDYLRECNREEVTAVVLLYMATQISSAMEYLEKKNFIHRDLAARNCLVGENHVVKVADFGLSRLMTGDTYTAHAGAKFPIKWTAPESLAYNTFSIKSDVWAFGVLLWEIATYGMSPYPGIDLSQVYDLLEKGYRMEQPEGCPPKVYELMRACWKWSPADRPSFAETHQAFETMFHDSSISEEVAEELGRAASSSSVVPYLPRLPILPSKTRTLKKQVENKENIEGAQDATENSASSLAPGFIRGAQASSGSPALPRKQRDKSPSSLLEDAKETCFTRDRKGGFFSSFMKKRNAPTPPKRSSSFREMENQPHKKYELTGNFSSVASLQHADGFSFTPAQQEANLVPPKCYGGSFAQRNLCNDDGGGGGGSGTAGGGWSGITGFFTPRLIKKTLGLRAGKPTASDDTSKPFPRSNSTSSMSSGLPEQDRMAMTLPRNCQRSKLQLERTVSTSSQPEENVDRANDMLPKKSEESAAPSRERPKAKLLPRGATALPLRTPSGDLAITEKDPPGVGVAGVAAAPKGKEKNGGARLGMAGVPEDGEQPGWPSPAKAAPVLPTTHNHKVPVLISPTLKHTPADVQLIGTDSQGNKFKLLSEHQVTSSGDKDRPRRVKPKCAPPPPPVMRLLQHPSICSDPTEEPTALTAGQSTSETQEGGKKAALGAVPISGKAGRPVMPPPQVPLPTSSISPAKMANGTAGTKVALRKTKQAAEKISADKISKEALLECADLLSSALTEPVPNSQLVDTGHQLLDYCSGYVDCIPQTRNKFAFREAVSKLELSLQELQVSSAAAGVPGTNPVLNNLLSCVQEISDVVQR

[5] = target: Tyrosine-protein kinase ABL2 (Homo sapiens) (UniProt P42684); details: at 10 µM
[6] = target: T2, Aurora kinase A (Homo sapiens) (UniProt O14965); details: at 1 µM
T2 sequence (whole entry): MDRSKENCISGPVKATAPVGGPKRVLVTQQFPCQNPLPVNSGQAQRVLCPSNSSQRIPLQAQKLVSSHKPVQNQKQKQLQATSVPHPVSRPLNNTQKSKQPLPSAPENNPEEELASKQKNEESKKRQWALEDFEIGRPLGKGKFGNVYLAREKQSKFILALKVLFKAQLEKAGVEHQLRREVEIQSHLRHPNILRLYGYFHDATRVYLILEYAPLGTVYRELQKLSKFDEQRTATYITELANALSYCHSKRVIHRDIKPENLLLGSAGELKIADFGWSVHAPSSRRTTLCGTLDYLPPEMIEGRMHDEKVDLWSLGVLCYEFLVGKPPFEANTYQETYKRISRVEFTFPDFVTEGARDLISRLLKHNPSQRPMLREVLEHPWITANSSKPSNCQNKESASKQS

[7] = target: T2, Aurora kinase A (Homo sapiens); details: at 10 µM
[8] = target: Aurora kinase B (Homo sapiens) (UniProt Q96GD4); details: at 1 µM
Sequence of Aurora kinase B (Homo sapiens) (Q96GD4 whole entry): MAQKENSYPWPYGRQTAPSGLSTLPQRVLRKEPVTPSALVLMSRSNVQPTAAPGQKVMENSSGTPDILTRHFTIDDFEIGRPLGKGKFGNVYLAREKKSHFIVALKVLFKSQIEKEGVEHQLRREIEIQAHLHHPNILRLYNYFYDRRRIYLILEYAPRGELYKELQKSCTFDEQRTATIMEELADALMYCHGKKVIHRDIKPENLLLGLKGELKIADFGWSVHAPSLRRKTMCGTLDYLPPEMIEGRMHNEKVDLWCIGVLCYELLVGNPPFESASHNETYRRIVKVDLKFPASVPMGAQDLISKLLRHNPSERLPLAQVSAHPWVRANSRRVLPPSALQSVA

[9] = target: Aurora kinase B (Homo sapiens) (UniProt Q96GD4); details: at 10 µM
[10] = target: T3, Aurora kinase C (Homo sapiens) (UniProt Q9UQB9); details: at 1 µM
T3 sequence (whole entry): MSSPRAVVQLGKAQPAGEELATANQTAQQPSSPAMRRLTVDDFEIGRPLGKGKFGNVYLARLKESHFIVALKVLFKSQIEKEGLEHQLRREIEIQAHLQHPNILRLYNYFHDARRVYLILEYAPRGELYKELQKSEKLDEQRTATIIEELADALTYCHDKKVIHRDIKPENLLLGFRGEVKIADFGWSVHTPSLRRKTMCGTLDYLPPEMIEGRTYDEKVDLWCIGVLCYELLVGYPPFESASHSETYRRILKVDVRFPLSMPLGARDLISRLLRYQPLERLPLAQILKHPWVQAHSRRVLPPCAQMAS

[11] = target: T3, Aurora kinase C (Homo sapiens); details: at 10 µM
[12] = target: Tyrosine-protein kinase receptor UFO (Homo sapiens) (UniProt P30530); details: at 1 µM
Sequence of Tyrosine-protein kinase receptor UFO (Homo sapiens) (P30530 whole entry): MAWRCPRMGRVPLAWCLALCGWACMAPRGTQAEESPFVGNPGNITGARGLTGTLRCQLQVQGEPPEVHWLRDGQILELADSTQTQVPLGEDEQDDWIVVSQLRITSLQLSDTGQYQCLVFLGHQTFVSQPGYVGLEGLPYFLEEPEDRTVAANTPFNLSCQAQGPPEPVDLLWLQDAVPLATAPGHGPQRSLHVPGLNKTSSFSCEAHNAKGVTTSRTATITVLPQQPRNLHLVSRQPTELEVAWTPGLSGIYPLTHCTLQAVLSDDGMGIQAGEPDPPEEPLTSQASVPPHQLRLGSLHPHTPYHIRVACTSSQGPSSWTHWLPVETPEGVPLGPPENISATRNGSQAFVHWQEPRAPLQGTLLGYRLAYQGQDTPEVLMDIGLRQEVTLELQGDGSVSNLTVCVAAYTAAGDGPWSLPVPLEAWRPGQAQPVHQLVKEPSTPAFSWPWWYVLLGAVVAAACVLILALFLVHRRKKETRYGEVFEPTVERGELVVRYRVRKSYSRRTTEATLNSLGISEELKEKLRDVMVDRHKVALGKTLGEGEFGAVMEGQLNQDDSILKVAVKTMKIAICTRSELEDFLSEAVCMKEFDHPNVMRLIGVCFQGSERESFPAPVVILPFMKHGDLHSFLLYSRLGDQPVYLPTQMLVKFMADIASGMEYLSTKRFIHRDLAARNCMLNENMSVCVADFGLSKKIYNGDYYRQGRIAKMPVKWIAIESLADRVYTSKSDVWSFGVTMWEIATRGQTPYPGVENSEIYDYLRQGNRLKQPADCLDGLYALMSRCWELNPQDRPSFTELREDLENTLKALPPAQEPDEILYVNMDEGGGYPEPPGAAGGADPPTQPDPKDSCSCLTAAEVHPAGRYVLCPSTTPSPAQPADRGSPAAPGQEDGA

[13] = target: Tyrosine-protein kinase receptor UFO (Homo sapiens) (UniProt P30530); details: at 10 µM
[14] = target: Tyrosine-protein kinase BTK (Homo sapiens) (UniProt Q06187); details: at 1 µM
Sequence of Tyrosine-protein kinase BTK (Homo sapiens) (Q06187 whole entry): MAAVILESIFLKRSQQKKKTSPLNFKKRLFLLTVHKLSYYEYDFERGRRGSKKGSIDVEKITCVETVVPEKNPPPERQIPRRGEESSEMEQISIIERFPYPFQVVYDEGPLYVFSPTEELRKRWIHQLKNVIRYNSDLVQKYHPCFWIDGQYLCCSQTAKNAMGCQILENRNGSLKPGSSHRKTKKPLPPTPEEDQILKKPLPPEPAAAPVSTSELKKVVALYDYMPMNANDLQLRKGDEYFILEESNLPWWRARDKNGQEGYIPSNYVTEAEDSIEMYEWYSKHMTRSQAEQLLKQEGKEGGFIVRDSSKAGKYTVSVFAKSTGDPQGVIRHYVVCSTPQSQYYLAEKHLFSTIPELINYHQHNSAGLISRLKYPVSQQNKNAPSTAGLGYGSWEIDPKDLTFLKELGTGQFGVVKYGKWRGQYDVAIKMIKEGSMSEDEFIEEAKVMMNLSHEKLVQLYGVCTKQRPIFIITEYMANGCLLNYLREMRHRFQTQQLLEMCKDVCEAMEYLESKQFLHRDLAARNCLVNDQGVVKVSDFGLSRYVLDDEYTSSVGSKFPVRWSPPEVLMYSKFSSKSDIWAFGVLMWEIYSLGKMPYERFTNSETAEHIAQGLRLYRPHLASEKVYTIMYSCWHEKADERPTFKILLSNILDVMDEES

[15] = target: Tyrosine-protein kinase BTK (Homo sapiens) (UniProt Q06187); details: at 10 µM
[16] = target: Tyrosine-protein kinase Blk (Homo sapiens) (UniProt P51451); details: at 1 µM
[17] = target: Tyrosine-protein kinase Blk (Homo sapiens) (UniProt P51451); details: at 10 µM
[18] = target: T4, Protein kinase C zeta type (Homo sapiens) (UniProt Q05513); details: at 1 µM
T4 sequence (whole entry): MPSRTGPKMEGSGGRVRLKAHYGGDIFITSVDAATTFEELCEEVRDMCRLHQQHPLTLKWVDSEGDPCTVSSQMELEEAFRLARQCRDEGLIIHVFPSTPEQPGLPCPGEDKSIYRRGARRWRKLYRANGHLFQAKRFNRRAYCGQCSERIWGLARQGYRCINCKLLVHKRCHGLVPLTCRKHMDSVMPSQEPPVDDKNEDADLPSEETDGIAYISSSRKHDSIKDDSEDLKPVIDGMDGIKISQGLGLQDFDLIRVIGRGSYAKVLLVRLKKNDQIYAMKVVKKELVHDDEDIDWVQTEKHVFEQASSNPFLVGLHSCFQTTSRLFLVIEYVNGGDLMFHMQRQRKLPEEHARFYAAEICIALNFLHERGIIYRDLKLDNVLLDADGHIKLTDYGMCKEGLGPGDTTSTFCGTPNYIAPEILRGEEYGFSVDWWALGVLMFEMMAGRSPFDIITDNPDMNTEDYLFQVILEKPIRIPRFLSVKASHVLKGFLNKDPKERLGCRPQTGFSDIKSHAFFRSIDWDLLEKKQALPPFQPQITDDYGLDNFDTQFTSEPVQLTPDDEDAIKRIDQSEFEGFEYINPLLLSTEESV

[19] = target: Protein-tyrosine kinase 6 (Homo sapiens) (UniProt Q13882); details: at 10 µM
Sequence of Protein-tyrosine kinase 6 (Homo sapiens) (Q13882 whole entry, looked up): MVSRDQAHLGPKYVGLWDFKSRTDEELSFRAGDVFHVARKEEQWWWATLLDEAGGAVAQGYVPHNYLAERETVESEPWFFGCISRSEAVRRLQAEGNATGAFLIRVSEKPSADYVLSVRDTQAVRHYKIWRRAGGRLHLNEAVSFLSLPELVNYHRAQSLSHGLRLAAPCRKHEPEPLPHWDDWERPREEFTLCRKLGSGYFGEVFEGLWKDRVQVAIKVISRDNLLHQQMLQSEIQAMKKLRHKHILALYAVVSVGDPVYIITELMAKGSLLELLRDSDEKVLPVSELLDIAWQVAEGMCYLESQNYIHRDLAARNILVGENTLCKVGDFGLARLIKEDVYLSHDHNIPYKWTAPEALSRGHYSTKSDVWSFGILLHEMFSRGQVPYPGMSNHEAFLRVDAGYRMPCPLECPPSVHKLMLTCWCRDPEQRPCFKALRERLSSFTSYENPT

[20] = target: Protein-tyrosine kinase 6 (Homo sapiens) (UniProt Q13882); details: at 1 µM

Compound | residual activity [1] [%] | residual activity [2] [%] | residual activity [3] [%] | residual activity [4] [%] | residual activity [5] [%] | residual activity [6] [%] | residual activity [7] [%] | residual activity [8] [%] | residual activity [9] [%] | residual activity [10] [%] | residual activity [11] [%] | residual activity [12] [%] | residual activity [13] [%] | residual activity [14] [%] | residual activity [15] [%] | residual activity [16] [%] | residual activity [17] [%] | residual activity [18] | residual activity [19] [%] | residual activity [20] [%]
Nc1n[nH]c2nc3ccccc3nc12 | 75 | 85 | 73 | 87 | 83 | 91 | 77 | 77 | 26 | 72 | 30 | 94 | 96 | 88 | 88 | 89 | 88 | – | – | –
c1ccc(-c2cnc(Nc3ccc(OCCN4CCCC4)cc3)s2)cc1 | – | 61 | 11 | 46 | 8 | – | – | 67 | 18 | 110 | 47 | – | – | – | – | 75 | 6 | 106% (inactive) | 34 | –
O=C1Nc2ccc(Cl)cc2/C1=C/c1cc(Cl)c(O)c(Cl)c1 | 87 | 77 | 42 | 80 | 42 | 57 | 24 | 51 | 2 | 96 | 65 | 71 | 46 | 95 | 70 | 96 | 50 | – | 65 | 84
CCCCc1c(-c2ccc(OC)cc2)[nH]c2nccnc12 | – | 74 | 80 | 59 | 53 | 9 | 13 | 1 | -1 | 59 | 54 | 77 | – | 35 | 4 | 73 | 72 | 114% (inactive) | 46 | 37
COc1ccc(-c2cnc3c(-c4ccsc4)cnn3c2)cc1 | 88 | 76 | 97 | 88 | 94 | – | – | – | – | 95 | 63 | 94 | 95 | – | – | – | – | – | – | –
O=C1NC(=O)C(c2c[nH]c3ccccc23)=C1c1c[nH]c2ccccc12 | – | – | 68 | 78 | 25 | 80 | 45 | 76 | 20 | 114 | – | – | 56 | 100 | 67 | – | 23 | 78% (inactive) | – | –
O=c1cc(N2CCOCC2)oc2c1ccc1ccccc12 | 94 | 99 | – | – | – | 125 | 108 | 110 | 90 | 102 | 87 | 82 | 78 | 94 | 86 | – | 90 | 109% (inactive) | 105 | 110
CCN(CC)CCNC(=O)c1c(C)[nH]c(/C=C2\C(=O)Nc3ccc(Cl)cc32)c1C | 43 | 23 | 0 | 47 | 7 | 47 | 30 | 7 | 1 | 38 | 5 | 9 | 1 | – | – | 1 | 0 | – | 11 | 65
O=C(CCCc1ccc(-c2ccccc2F)cc1)Nc1ccc(O)cc1 | 105 | 110 | – | 105 | 86 | 130 | 102 | 107 | 91 | 97 | 92 | 105 | 100 | 106 | 95 | – | – | – | 96 | 104
Cn1sc(=O)n(Cc2ccccc2)c1=O | 92 | 84 | 83 | – | 90 | 83 | 91 | 88 | 66 | 76 | 77 | 96 | 66 | 91 | 91 | – | – | – | 95 | 96
O=C1NC(=O)c2c1c1c3ccccc3[nH]c1n1cncc21 | 96 | 80 | 62 | 91 | 56 | 14 | 1 | 3 | 0 | 37 | 12 | 86 | 71 | 70 | 34 | 57 | 8 | – | 53 | 81
COc1ccc(CNC(=O)Nc2ncc([N+](=O)[O-])s2)cc1 | – | – | – | 115 | – | – | 113 | – | – | 75 | 78 | – | – | 42 | 35 | – | – | 104% (inactive) | 17 | 24
NC(=O)Nc1sc(-c2ccc(F)cc2)cc1C(N)=O | – | 63 | 32 | 71 | 19 | 32 | 3 | 1 | 2 | 9 | 3 | 77 | 24 | 38 | 1 | 39 | 4 | 114% (inactive) | 26 | 77
O=C(c1ccccc1)c1ccc(N2CCOCC2)cc1O | 95 | 94 | 82 | 98 | 98 | 77 | 91 | 86 | 65 | 64 | 78 | 86 | 72 | – | 116 | 95 | 81 | – | – | –
N#C/C(=C1/Nc2ccccc2S1)c1ccnc(NCCc2cccnc2)n1 | 79 | 115 | 80 | 99 | 76 | 64 | 48 | – | – | – | – | – | – | 96 | 43 | – | – | – | 37 | 60
COc1cc2c(cc1OC)-c1n[nH]c(Nc3cccc(F)c3)c1C2 | – | – | – | – | – | 47 | 22 | 43 | 6 | – | – | 71 | 50 | 22 | 4 | 14 | 2 | 111% (inactive) | 25 | 78
